# Rows were chosen to be rich in hits. Some 10% of all compounds tested hit in one or more screens of this group.
# GLS inhibitor: glutaminase GLS (human) inhibition; O94925; GLS enzymatic activity, qHTS titration; Potency, µM (doses to about 45.5 µM), for inactives: top-dose activity change, negative = inhibition, most hits filed as inhibitors; hit rate 0.21% among 410,000; AID 624170; note: % is set by controls: 0 for no effect and ±100 for the full control effect
#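 Assay buffer: 45 mM KH2PO4 pH 8.2, 0.02% Tween-20. hKGA acts on L-glutamine (1 mM solution added); product glutamate is reported by an oxidase/peroxidase Amplex Red coupling, with fluorescence taken at baseline and 30 min.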
# JMJD2A Tudor: inhibitors of human JMJD2A Tudor domain. O75164. AlphaScreen JMJD2A-Tudor / H3K4me3 peptide binding. Potency, µM (top dose mostly 114 µM), without a hit: top-dose activity change, negative = inhibition, most hits filed as inhibitors. hit rate 4.4% among 390,000; note: % is set by controls: 0 for no effect and ±100 for the full control effect; nearly all actives have a fitted effect of over 50% in size
# BAZ2B block: blocks human BAZ2B | Q9UIF8 | Potency, µM (doses to about 114 µM), inactives show at the highest dose activity change, negative = inhibition, hits mostly inhibitors | AlphaScreen BAZ2B-H3K14Ac peptide displacement | hit rate 4.4% among 360,000; note: % is set by controls: 0 for no effect and ±100 for the full control effect; nearly all actives have a fitted effect of over 60% in size
#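 Protein-peptide AlphaScreen: BAZ2B 50 nM, b-H3K14Ac 50 nM, 1x PBS pH 7.4 + 0.01% Tween-20. Preincubation 30 min RT; cpd 30 min RT (top 110 uM); beads 20 min RT, light-protected.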
# HP1b binding inh: blocks HP1-beta chromodomain binding to methylated histone tails. P83916. AlphaScreen HP1-beta / biotin-H3K9me3 peptide binding. Potency, µM (series often up to 114 µM), for the others: at the top dose activity change, negative = inhibition, usual class: inhibitors. hit rate 0.56% among 390,000. AID 540317; note: nearly all actives have a fitted effect of over 70% in size
# Target sequence (P83916 whole entry, looked up): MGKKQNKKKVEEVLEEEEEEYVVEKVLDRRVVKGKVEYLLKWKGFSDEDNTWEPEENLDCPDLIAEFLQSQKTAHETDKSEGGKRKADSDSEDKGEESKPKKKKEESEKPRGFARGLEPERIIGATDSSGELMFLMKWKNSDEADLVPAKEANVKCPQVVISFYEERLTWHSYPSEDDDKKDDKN
#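 Compound inhibition of the preformed complex between 50 nM HP1-beta and 50 nM biotinylated H3K9me3 peptide was read by AlphaScreen. Buffer was PBS pH 7.4 with 0.01% Tween-20. Incubations ran 30 min at room temperature, with 10 ug/mL donor/acceptor beads.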
# G9a block: G9a (human) methyltransferase inhibition; Q96KQ7; G9a H3K9 monomethylation, AlphaScreen, 2 h; Potency, µM (highest dose often 102 µM), for the others: top-dose activity, negative = inhibition, hits mostly inhibitors; hit rate 8.8% among 350,000; AID 504332; note: % is set by controls: 0 for no effect and ±100 for the full control effect; nearly all actives have a fitted effect of over 75% in size
# Target sequence (Q96KQ7 913-1193 limits assumed): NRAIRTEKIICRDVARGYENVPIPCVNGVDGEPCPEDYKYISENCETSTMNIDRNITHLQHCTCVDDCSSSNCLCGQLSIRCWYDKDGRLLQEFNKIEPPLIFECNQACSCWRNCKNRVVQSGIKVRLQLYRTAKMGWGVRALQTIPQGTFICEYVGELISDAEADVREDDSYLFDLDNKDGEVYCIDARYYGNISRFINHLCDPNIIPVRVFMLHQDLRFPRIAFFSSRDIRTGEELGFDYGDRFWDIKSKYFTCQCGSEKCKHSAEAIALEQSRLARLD
#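 Methyltransferase reactions run at room temperature for 2 h (20 nM enzyme, 500 nM biotin-H3K9 peptide, 20 uM SAM) after a 15 min compound preincubation; product detected by AlphaScreen beads and anti-H3K9me1 antibody.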
# * hit, by the source's call; ? = inconclusive; . = no result shown; ! = not active in a repeat; [ ] = another dose, or the depositor's remark. Calls come from the whole dose curve; as a rule, active = well fitted curve in the direction sought with a large enough effect; inconclusive = small, poorly fitted or top-dose-only effect, or another doubt; inactive = no such curve, though single readings can be large; an effect the other way counts as inactive or inconclusive. Potency is the fitted concentration of half-maximal effect.
SMILES,GLS inhibitor,JMJD2A Tudor,BAZ2B block,HP1b binding inh,G9a block
O=[N+]([O-])c1ccc(O)c(C=Nc2cccc3ccccc23)c1,-4%,-21%,-11%,-11%,50µM*
CC(C)(C)NCc1cc(Br)ccc1OCc1cccs1,2%,-19%,-1%,6%,18µM*
CC(=O)Nc1ccc(C=NNc2ccc(S(=O)(=O)Nc3ccccc3C(=O)O)cc2[N+](=O)[O-])cc1,?,50µM*,.,?,.
O=c1[nH]c(=S)n2c(c1-c1ccccc1)OC(CBr)C2 (stereo not given),1%,.,.,.,.
O=C(C[n+]1cccc(NC(=O)c2ccccc2)c1)c1cccc([N+](=O)[O-])c1,7%,-27%,-35%,11%,?
CCOc1ccccc1N1CCN(C(=O)c2cc3c(C)cc(C)cc3[nH]2)CC1,6%,?,-34%,-4%,?
Cc1[nH]c2ccccc2c1SCCNC(=O)c1ccc(F)cc1,-1%,?,-23%,14%,-3%[59 µM]
CN=c1scc(-c2ccc([N+](=O)[O-])cc2)n1/N=C/c1ccco1,13%,-14%,?,5%,50µM*
Cc1ccc(S(=O)(=O)NC(=O)Nc2ccc(N(C)C)cc2)cc1,14%,22µM*,14µM*,18µM*,?
CCCn1nc(C(=O)NNC(=O)CSC(C)C(=O)Nc2cc(C)on2)c2ccccc2c1=O (stereo not given),13%,-2%,-9%,32%,22µM*
Cc1cccc(N2CCN(C(=O)CN3CCSc4ccccc43)CC2C)c1 (stereo not given),13%,50µM*,?,-15%[57 µM],-44%[59 µM]
CCc1nc(N)nc(N)c1-c1ccc(N(C)Cc2ccccc2)c([N+](=O)[O-])c1,0%,45µM*,.,-37%,.
COc1ccc(CN2CCN(S(=O)(=O)c3ccc(F)cc3)CC2)c(OC)c1OC,-4%,1.4µM*,?,-49%,28µM*
O=C(COC(=O)/C=C/c1cccc(Cl)c1)Nc1ccc2[nH]c(=O)[nH]c2c1,19%,-10%,-5%,36%,32µM*
N#Cc1ccc(C(=O)Nc2ccc(S(=O)(=O)NC3=NCCCCC3)cc2)cc1,0%,-6%,?,18%,50µM*
CC(Oc1ccccc1)C(=O)OCC(=O)Nc1ccc2c(c1)OCO2 (stereo not given),-1%,-12%,.,11%,.
COc1ccc2c(c1)c1ncn(CCN3CCCC3)c(=O)c1n2C,26%,-13%,-4%,25%,14%
CCC1CCCCN1C(=S)NC(=O)c1cc(S(=O)(=O)N2CCOCC2)ccc1C (stereo not given),19%,-2%,-26%,32%,45µM*
CC(C)n1cc(CNC(=O)C2CCC(=O)N(Cc3ccccc3F)C2)cn1 (stereo not given),-4%,6%,-4%,42%,-21%
CC(=O)c1sc(NCc2ccc(C)cc2)nc1C,-2%,-24%,-22%,24%,56µM*
CCOc1ccc(-c2cnc(NCc3ccc(OC)cc3OC)n2C)cc1,7%,28µM*,?,?,16µM*
CCOC(=O)c1ccc(S(=O)(=O)N2CCN(CC(O)COc3ccc(C#N)cc3)CC2)cc1 (stereo not given),8%,20µM*,56µM*,-30%,35µM*
Clc1ccc(-c2nnc3sc(-c4ccccn4)nn23)cc1,.,.,12%,.,-7%[2.33 µM]
N#Cc1nc(COc2ccccc2)oc1N1CCC(Cc2ccccc2)CC1,0%,-32%,?,?,13µM*
C/C(=C1/SC(N2CC(C)OC(C)C2)=NC1=O)c1ccccc1 (stereo not given),12%,-1%,-5%,21%,20%
SMILES,GLS inhibitor,JMJD2A Tudor,BAZ2B block,HP1b binding inh,G9a block
CCC(=O)Nc1ccc2c(c1)C(=O)c1ccccc1C2=O,-8%,-30%,-2%,6%,?
COc1ccccc1NC(=O)CSC(N)=O,27%,?,4%,72%,35µM*
CCOc1cc(/C=C2\SC(=N)N(c3nonc3N)C2=O)ccc1OCC(N)=O,-10%,?,?,25%,45µM*
CCOC(=O)C1(C)CCCN1C(=O)c1ccc(Cl)nc1 (stereo not given),7%,.,.,.,.
CCNC(=O)/C(C#N)=C/c1c(N2CCCCCC2)nc2c(C)cccn2c1=O,0%,-29%,-18%,-9%,4%[2.33 µM]
COc1ccccc1OCC(=O)Nc1cccc(S(=O)(=O)NC2=NCCCCC2)c1,1%,-14%,3%,15%,-34%
Cc1ccc(C2CC(c3cccs3)=NN2C(=O)CSc2nc(=O)n3ccc(C)cc3n2)cc1 (stereo not given),.,.,-36%,.,-41%
COc1cccc(N2CC(C(=O)Nc3nnc(SCc4ccccn4)s3)CC2=O)c1 (stereo not given),9%,-24%,?,10%,7.9µM*
O=C1CCCN1CCC1CCCCN1Cc1nc(COc2ccccc2)no1 (stereo not given),4%,-15%,3%,38%[57 µM],.
O=C(C1CCCN(C2CC(=O)N(c3ccc(Cl)cc3)C2=O)C1)N1CCCC1 (stereo not given),-1%,-6%,-2%,40%,79µM*
COc1cccc2c(N/N=C/c3ccccc3)cc(C)nc12,17%,-23%,-36%,27%,-40%[59 µM]
O=C(O)c1cc(-c2cc3ccccc3o2)nn1-c1ccccc1,0%,-9%,.,28%,45µM*
CCOc1ccc(NC2c3ccccc3C(=O)N2Cc2ccco2)cc1 (stereo not given),17%,45µM*,50µM*,?,45µM*
CCn1c2ccccc2c2cc(NC(=O)C(C)C)ccc21,6%,-10%,-5%,26%,-31%[59 µM]
O=C(Nc1nnc(C2CC2)o1)c1ccc(S(=O)(=O)N2CCCc3ccccc32)cc1,1%,-23%,50µM*,45%,-12%
CC(C)/C=N/NC(=O)c1cccc(N2CCCC2=O)c1,11%,-7%,-8%,39%,12%[59 µM]
Cc1ccn2c(Nc3ccc(C(C)C)cc3)c(-c3cccnc3)nc2c1,10%,-18%,-24%,4%,-9%[59 µM]
Nc1nc(SCC(=O)N2CCN(c3ccccc3)CC2)n[nH]1,29%,-1%,-18%,39%,40µM*
CCN(CC)S(=O)(=O)c1ccc(N2CCCC2)c(NC(=O)c2nn(C)c(=O)c3ccccc23)c1,10%,-24%,-28%,24%,11%[12.7 µM]
O=S(=O)(c1ccc(F)cc1)N1CCN(CC(O)COCc2cccs2)CC1 (stereo not given),2%,2.5µM*,-36%,?,32µM*
CCN(C(=S)NC(=O)C1CC1)c1ccccc1,5%,-13%,-22%,12%,35µM*
OC(CN1CCCC(C(F)(F)F)C1)c1ccccc1 (stereo not given),6%,-8%,2%,-2%,2%
O=C(O)C1CC=CCC1C(=O)NCCCCc1ccccc1 (stereo not given),-3%,-1%,-15%,46%,10%
CCN(CC)c1ccc(NC(=O)c2cnn(CC)c2)cc1,53%,?,40µM*,?,16µM*
Cc1ccc(/C=C2/NC(=O)N(Cc3ccccc3)C2=O)o1,-2%,?,-31%,-22%,?
COc1ccc(-c2ccc(N(C)C)cc2)cc1C1C2C=CCCC2(C)C(=O)N1Cc1ccccc1 (stereo not given),.,8.9µM*,.,?,.

# High-throughput results deposited in PubChem by National Center for Advancing Translational Sciences (NCATS).
